This is an account of results in paper PMC7862700, “An all-to-all approach to the identification of sequence-specific readers for epigenetic DNA modifications on cytosine”.

Test in all cases: DAPPL (digital affinity profiling via proximity ligation, sequencing); 10 mM Tris-HCl pH 7.5, 50 mM NaCl, 1 mM DTT, 4% glycerol, room temperature, 30 min; GST-TFs on glutathione beads, 16-mer random dsDNA library, 0.1% formaldehyde crosslink after washing; high values mean tight binding
Experiment [1] deals with T1, FLI1 (Homo sapiens, UniProt Q01543 1-452).
T1 sequence: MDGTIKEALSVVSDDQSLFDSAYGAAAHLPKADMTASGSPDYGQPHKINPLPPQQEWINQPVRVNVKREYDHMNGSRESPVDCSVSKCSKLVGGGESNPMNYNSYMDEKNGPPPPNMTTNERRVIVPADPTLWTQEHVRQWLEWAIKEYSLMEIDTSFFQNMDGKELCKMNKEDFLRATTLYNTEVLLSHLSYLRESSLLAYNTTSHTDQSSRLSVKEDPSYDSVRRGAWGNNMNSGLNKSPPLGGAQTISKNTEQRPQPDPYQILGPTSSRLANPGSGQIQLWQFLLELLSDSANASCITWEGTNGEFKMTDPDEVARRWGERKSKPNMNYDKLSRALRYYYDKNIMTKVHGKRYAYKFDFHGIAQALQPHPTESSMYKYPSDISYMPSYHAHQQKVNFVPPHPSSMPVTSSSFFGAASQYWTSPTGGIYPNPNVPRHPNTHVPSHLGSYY
The following applies: protein: recombinant; tags: N-terminal GST; dsDNA, one strand shown. Summed up: (§1)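 Yeast served to express human transcription factors as GST fusions, which were then captured on glutathione beads and labelled with DNA barcodes. Pooled with a tag-only sample, they were incubated with 200 nmole of a 16-mer random double-stranded DNA library for 30 min at room temperature in Tris/NaCl/DTT/glycerol buffer, washed, crosslinked with 0.1% formaldehyde, ligated by proximity, amplified by PCR and sequenced. Dividing each hexamer's read frequency for a factor by its frequency for the tag-only sample gives the binding signal.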

For experiment [2], the target named is T2, ELK1 (Homo sapiens, UniProt P19419 1-428).
T2 sequence: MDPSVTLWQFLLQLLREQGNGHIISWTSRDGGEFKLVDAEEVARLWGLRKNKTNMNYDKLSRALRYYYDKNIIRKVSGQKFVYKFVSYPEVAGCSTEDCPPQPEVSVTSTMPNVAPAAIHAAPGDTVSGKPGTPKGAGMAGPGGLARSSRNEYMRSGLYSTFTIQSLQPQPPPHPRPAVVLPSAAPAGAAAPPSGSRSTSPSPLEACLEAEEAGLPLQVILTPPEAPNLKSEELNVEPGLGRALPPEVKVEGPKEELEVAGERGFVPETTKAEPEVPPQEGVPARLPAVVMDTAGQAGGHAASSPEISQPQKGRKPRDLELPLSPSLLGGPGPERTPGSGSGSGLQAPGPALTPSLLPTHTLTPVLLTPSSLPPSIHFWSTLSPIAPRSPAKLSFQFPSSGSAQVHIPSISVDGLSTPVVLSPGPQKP
The following applies: protein: recombinant; tags: N-terminal GST; dsDNA, one strand shown. Summed up: as §1

Experiment [3] has as its target T3, GABPA (Homo sapiens, UniProt Q06546 1-454).
T3 sequence: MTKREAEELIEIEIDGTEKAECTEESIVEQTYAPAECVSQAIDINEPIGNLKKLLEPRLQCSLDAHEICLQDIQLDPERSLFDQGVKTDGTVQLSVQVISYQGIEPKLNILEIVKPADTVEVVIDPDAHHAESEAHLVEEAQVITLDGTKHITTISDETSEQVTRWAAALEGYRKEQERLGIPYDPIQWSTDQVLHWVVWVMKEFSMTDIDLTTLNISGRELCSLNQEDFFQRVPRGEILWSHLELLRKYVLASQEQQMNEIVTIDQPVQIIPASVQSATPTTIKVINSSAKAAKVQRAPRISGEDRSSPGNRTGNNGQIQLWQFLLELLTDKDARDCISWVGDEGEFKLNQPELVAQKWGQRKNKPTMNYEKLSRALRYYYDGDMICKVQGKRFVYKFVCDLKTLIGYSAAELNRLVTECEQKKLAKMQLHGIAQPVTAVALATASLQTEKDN
As to conditions: protein: recombinant; tags: N-terminal GST; dsDNA, one strand shown. The essentials:
as §1

Experiment [4] concerns the target T4, ERG (Homo sapiens, UniProt P11308 1-479).
T4 sequence: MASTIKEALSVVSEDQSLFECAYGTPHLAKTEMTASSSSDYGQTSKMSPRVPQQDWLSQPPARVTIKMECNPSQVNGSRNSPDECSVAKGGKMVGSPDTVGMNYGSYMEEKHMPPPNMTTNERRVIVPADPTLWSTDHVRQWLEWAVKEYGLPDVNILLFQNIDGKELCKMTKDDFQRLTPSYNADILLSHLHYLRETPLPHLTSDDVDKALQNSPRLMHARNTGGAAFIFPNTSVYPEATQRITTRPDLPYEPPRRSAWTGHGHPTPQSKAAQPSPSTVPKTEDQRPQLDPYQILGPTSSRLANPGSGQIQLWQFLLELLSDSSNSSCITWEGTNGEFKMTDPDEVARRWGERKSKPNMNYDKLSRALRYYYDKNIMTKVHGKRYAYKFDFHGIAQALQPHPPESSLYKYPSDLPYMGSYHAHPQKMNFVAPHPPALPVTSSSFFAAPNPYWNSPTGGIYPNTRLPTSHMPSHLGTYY
The following applies: protein: recombinant; tags: N-terminal GST; dsDNA, one strand shown. Summed up:
as §1

The target in experiment [5] is ELF1 (Homo sapiens, UniProt P32519 1-619). The following applies: protein: recombinant; tags: N-terminal GST; dsDNA, one strand shown. The essentials:
as §1

Experiment [6] deals with T5, EHF (Homo sapiens, UniProt Q9NZC4 1-300).
T5 sequence: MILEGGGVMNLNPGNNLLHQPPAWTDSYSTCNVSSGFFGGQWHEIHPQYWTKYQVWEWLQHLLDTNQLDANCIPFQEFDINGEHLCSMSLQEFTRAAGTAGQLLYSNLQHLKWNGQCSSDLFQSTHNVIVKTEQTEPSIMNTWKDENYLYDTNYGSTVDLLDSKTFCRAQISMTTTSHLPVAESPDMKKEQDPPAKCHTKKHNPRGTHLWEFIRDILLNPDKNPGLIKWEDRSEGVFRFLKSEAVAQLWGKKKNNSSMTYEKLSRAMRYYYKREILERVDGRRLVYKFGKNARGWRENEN
As to conditions: protein: recombinant; tags: N-terminal GST; dsDNA, one strand shown. Summed up: as §1

Experiment [7] addresses SPI1 (Homo sapiens, UniProt P17947 1-270). The following applies: protein: recombinant; tags: N-terminal GST; dsDNA, one strand shown. Summed up: as §1
Experiment [8] addresses SPIB (Homo sapiens, UniProt Q01892 1-262). The following applies: protein: recombinant; tags: N-terminal GST; dsDNA, one strand shown. The essentials:
as §1

For experiment [9], the target named is T6, ELK3 (Homo sapiens, UniProt P41970 1-407).
T6 sequence: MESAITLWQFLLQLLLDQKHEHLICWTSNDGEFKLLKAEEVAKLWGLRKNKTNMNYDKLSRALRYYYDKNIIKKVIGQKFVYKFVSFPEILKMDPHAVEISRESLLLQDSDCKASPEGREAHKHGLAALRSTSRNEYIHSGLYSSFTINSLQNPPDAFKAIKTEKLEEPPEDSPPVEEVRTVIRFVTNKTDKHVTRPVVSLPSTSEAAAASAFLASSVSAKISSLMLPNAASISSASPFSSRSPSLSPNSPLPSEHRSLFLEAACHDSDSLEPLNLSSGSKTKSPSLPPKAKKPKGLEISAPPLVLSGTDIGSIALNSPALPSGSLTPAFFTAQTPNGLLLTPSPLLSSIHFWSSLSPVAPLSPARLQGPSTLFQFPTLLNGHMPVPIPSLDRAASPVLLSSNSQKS
As to conditions: protein: recombinant; tags: N-terminal GST; dsDNA, one strand shown. Summed up: as §1

Experiment [10] deals with T7, FEV (Homo sapiens, UniProt Q99581 1-238).
T7 sequence: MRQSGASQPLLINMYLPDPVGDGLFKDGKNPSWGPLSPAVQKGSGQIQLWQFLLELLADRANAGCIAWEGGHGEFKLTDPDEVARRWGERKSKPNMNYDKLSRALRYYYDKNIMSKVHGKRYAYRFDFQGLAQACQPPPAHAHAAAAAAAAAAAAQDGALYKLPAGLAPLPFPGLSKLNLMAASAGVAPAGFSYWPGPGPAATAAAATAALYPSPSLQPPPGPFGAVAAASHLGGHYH
As to conditions: protein: recombinant; tags: N-terminal GST; dsDNA, one strand shown. The essentials: as §1

Experiment [11] deals with ETV5 (Homo sapiens, UniProt P41161 1-510). The following applies: protein: recombinant; tags: N-terminal GST; dsDNA, one strand shown. Summed up: as §1
ETV5, sequence (P41161 whole entry): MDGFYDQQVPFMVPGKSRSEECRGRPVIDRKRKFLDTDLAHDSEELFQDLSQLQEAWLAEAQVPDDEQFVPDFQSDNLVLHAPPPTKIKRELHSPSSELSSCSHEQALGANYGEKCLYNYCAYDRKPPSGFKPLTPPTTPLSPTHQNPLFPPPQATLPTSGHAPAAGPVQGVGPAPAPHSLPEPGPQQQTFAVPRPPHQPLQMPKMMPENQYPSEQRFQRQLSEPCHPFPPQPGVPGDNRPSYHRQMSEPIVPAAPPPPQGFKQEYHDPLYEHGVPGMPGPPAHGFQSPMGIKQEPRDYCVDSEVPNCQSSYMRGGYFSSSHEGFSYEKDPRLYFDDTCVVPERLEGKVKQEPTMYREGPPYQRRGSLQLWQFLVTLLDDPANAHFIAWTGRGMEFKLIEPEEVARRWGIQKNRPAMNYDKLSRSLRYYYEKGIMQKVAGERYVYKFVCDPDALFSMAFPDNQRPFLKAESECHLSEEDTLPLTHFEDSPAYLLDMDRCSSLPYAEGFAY
In experiment [12] the target is HSF1 (Homo sapiens, UniProt Q00613 1-529). As to conditions: protein: recombinant; tags: N-terminal GST; chain copies: 3; dsDNA, one strand shown. Summed up:
as §1

Experiment [13] concerns the target T8, SPIC (Homo sapiens, UniProt Q8N5J4 1-248).
T8 sequence: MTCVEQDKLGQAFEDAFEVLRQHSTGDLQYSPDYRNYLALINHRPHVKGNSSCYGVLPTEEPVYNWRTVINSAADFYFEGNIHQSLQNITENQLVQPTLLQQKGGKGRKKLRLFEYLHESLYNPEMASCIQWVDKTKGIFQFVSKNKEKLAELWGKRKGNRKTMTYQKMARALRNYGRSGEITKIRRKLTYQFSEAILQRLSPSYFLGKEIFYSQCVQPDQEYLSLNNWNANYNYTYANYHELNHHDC
As to conditions: protein: recombinant; tags: N-terminal GST; dsDNA, one strand shown. The essentials:
as §1

Experiment [14] concerns the target ELF4 (Homo sapiens, UniProt Q99607 1-663). As to conditions: protein: recombinant; tags: N-terminal GST; dsDNA, one strand shown. The essentials:
as §1

Experiment [15] deals with T9, ELK4 (Homo sapiens, UniProt P28324-2 1-405).
T9 sequence: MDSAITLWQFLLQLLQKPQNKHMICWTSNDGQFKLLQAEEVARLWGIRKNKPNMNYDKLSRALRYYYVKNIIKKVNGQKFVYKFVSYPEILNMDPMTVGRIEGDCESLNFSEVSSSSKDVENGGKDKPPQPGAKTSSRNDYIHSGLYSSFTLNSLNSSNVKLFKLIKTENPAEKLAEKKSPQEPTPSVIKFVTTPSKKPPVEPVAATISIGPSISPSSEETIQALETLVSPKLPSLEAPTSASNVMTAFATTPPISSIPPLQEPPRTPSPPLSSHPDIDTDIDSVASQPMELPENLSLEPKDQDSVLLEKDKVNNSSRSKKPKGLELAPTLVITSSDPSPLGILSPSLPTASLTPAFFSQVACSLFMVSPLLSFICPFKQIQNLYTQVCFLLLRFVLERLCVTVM
As to conditions: protein: recombinant; tags: N-terminal GST; dsDNA, one strand shown. The essentials: as §1

Experiment [16] concerns the target T10, ETV2 (Homo sapiens, UniProt O00321 1-342).
T10 sequence: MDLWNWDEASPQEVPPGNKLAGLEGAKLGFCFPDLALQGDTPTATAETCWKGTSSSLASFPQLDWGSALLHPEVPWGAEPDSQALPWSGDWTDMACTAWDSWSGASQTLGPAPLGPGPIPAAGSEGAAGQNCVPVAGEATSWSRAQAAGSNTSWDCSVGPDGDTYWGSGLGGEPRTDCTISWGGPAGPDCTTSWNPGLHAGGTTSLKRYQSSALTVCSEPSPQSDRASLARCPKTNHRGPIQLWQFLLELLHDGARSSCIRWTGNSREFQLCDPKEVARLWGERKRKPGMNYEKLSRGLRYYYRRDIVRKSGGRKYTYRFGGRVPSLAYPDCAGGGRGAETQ
The following applies: protein: recombinant; tags: N-terminal GST; dsDNA, one strand shown. The essentials: as §1

Experiment [17] deals with CRX (Homo sapiens, UniProt O43186 1-299). The following applies: protein: recombinant; tags: N-terminal GST; dsDNA, one strand shown. The essentials: as §1
CRX, sequence (O43186 whole entry): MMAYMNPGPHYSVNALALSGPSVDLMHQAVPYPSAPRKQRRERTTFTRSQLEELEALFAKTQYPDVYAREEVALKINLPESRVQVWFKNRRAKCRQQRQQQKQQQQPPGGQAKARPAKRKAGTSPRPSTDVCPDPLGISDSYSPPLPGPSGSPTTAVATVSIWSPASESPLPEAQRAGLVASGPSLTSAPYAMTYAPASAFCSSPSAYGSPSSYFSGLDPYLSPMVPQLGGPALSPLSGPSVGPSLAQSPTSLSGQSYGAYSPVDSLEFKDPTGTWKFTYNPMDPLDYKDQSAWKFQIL
The target of experiment [18] is ETV1 (Homo sapiens, UniProt P50549 1-477). As to conditions: protein: recombinant; tags: N-terminal GST; dsDNA, one strand shown. The essentials:
as §1

ETV1, sequence (P50549 whole entry): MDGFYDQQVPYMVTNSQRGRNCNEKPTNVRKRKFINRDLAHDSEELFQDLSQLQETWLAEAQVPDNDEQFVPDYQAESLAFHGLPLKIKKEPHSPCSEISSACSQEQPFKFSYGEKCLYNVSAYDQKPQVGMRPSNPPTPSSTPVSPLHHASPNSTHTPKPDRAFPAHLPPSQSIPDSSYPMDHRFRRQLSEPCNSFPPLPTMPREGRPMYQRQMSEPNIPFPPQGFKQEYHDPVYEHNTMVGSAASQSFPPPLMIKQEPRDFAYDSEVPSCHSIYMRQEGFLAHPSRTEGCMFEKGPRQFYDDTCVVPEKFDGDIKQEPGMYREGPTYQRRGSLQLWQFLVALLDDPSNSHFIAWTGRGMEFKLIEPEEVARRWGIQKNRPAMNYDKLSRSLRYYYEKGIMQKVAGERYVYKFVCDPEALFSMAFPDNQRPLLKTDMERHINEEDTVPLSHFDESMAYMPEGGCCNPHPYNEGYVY
SPIB, sequence (Q01892 whole entry): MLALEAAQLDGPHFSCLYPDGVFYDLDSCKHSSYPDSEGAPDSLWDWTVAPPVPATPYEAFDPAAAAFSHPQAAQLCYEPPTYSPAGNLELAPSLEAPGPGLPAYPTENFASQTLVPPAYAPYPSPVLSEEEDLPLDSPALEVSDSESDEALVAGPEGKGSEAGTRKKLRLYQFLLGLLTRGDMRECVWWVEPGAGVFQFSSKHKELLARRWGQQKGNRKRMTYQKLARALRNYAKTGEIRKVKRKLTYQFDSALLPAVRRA
ELF1, sequence (P32519 whole entry): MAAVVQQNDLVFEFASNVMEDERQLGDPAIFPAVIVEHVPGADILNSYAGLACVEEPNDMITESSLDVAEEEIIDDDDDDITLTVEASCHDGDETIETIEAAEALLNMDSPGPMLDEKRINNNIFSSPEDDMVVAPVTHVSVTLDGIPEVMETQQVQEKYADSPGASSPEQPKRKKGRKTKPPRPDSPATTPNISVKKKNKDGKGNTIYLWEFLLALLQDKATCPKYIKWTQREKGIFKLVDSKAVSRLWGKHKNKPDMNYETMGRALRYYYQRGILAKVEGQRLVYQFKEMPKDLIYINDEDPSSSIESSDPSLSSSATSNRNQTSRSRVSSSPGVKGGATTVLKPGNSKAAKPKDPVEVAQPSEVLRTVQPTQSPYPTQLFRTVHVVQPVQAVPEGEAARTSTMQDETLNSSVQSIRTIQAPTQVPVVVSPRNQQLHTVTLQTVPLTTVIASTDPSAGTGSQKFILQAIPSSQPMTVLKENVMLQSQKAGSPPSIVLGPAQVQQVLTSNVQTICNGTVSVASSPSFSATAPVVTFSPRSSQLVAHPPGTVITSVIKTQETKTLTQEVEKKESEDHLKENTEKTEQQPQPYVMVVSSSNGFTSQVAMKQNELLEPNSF
HSF1, sequence (Q00613 whole entry): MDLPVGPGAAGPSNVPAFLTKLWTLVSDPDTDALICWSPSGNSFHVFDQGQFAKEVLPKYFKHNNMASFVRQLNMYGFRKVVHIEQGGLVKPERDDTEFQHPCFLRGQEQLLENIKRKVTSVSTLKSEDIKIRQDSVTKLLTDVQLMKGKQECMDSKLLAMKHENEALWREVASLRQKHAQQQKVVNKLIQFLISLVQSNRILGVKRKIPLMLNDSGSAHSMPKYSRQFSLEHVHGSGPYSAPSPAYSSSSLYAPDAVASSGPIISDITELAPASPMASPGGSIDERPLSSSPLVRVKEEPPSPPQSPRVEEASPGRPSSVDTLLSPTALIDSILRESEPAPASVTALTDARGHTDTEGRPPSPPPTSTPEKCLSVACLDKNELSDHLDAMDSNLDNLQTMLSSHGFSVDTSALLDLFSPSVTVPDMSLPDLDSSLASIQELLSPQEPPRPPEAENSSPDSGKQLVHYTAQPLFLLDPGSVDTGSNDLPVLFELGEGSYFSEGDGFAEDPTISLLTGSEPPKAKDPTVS
ELF4, sequence (Q99607 whole entry): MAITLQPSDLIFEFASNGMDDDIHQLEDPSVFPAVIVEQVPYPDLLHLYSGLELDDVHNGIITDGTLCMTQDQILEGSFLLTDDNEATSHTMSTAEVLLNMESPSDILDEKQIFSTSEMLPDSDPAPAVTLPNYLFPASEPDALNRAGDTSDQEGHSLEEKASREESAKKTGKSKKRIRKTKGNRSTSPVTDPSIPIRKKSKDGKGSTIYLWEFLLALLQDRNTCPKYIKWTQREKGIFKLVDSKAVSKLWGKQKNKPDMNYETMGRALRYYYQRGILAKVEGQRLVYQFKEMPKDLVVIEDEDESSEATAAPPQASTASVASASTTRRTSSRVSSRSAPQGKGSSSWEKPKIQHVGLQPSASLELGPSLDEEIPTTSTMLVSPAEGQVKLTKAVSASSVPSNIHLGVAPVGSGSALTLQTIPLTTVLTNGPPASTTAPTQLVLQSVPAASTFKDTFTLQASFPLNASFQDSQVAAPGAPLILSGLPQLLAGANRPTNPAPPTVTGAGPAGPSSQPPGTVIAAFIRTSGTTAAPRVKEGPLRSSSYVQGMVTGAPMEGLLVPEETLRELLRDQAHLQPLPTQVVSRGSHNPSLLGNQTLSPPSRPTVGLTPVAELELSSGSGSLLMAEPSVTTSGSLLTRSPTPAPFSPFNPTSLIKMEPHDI

Turning to GCCTAT, the binding signal in experiment [1] was 1.18 fold enrichment (6-mer frequency, TF over GST control); in experiment [2], 1.3 fold enrichment (6-mer frequency, TF over GST control); in experiment [3] it was 1.21 fold enrichment (6-mer frequency, TF over GST control); in experiment [4], 1.23 fold enrichment (6-mer frequency, TF over GST control); in experiment [5], 1.39 fold enrichment (6-mer frequency, TF over GST control); in [6], 1.17 fold enrichment (6-mer frequency, TF over GST control). Also, the binding signal is 1.13 fold enrichment (6-mer frequency, TF over GST control) in [7]; 1.21 fold enrichment (6-mer frequency, TF over GST control) in experiment [8]; 1.27 fold enrichment (6-mer frequency, TF over GST control) in experiment [9]; 1.16 fold enrichment (6-mer frequency, TF over GST control) in [10]; 1.3 fold enrichment (6-mer frequency, TF over GST control) in [11]; 1.07 fold enrichment (6-mer frequency, TF over GST control) in experiment [12]. The binding signal is 1.12 fold enrichment (6-mer frequency, TF over GST control) in experiment [13]; 1.18 fold enrichment (6-mer frequency, TF over GST control) in experiment [14]; 1.31 fold enrichment (6-mer frequency, TF over GST control) in [15]; 1.2 fold enrichment (6-mer frequency, TF over GST control) in experiment [16]; 1.3 fold enrichment (6-mer frequency, TF over GST control) in experiment [17]; 1.09 fold enrichment (6-mer frequency, TF over GST control) in experiment [18].
